Assay outcomes deposited in PubChem by National Center for Advancing Translational Sciences (NCATS).
SARS PLP yeast = SARS-CoV PLP inhibition in yeast; S. cerevisiae expressing SARS-CoV PLpro, growth rescue; Potency, µM (series often up to 32.9 µM), without a hit: at the top dose activity, positive = growth rescue, usual class: activators; 330,000 tested, 0.19% active; calls by dose curve; note: potency is the fitted concentration of half-maximal effect; 0% is about no effect; nearly all actives have a fitted effect of over 55% in size
CHX counter = counter-screen hit for Shiga toxin inhibitors, cycloheximide; cell reporter, cycloheximide protein synthesis inhibition counterscreen; 300,000 tested, 12% active; max response, %; in the data active = max response mostly above about 13%, no sharp cut-off; inactive = mostly below about 14%; note: read at 38.3 µM for the half of the compounds with a filed dose; 0% is about no effect
NS1 inh = influenza NS1 inhibition. AID 2326. Potency, µM (highest dose often 46.1 µM), for inactives: at the top dose activity, positive = more growth. 270,000 tested, 0.4% active; calls by dose curve; note: potency is the fitted concentration of half-maximal effect; actives are rising curves; nearly all actives have a fitted effect of over 50% in size
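Recovery from NS1-induced slow growth read by OD600 in budding yeast switched to galactose assay medium (pH 6.0, -URA) at 1:100 dilution. Compound 23 nl per well; the matching strain lacking NS1 serves as control.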
Tb PYK inh = inhibitors of Trypanosoma brucei pyruvate kinase; TbPYK enzyme, Kinase-Glo Plus ATP luminescence, 45 min; 410,000 tested, 0.12% active; AID 624173; Q57TT1; Potency, µM (top dose mostly 76.8 µM), for inactives: at the top dose activity, negative = inhibition, hits mostly inhibitors; note: potency is the fitted concentration of half-maximal effect; % is set by controls: 0 for no effect and ±100 for the full control effect; nearly all actives have a fitted effect of over 50% in size
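Readout: single end-point luminescence (Kinase-Glo Plus, 10 min). Reaction conditions were TbPYK/substrate plus 130 uM ADP, 45 min at RT, pH 7.2 TEA buffer. No-enzyme wells served as controls, and data were normalized before concentration-response fitting.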
Shiga toxin inh = blocks Shiga toxin action in Vero cells; Vero cells, Shiga toxin protein synthesis inhibition reporter; inhibition, % at 38.7 µM; 290,000 tested, 9.2% active; in the data active = inhibition mostly above about 28%, no sharp cut-off; inactive = mostly below about 43%; note: 0% is about no effect
LmPK inhibitor = blocks Leishmania mexicana pyruvate kinase activity; 290,000 tested, 0.37% active; Potency, µM (highest dose often 57.5 µM), without a hit: at the top dose activity change, negative = inhibition, actives largely listed as inhibitors; purified LmPK, Kinase-Glo ATP luminescence, 1 h; AID 1721; note: potency is the fitted concentration of half-maximal effect; % is set by controls: 0 for no effect and ±100 for the full control effect
Target sequence (Q27686 whole entry, looked up): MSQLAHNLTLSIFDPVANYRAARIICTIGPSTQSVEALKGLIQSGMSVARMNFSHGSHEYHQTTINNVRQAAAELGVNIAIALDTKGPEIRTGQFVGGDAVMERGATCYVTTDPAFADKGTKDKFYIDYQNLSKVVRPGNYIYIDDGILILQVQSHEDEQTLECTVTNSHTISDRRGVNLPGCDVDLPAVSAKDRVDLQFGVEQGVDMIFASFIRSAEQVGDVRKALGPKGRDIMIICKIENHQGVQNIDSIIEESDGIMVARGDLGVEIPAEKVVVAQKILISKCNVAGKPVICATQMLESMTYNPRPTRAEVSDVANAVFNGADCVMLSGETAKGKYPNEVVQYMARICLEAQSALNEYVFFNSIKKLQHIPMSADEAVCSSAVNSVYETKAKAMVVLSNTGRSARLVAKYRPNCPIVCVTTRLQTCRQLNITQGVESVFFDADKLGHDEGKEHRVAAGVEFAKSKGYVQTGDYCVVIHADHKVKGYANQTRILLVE
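In 50 mM imidazole pH 7.2 with 7 mM MgCl2, LmPK (0.1 nM) turned over PEP (0.5 mM) and ADP (0.1 mM) for 1 h at room temperature. Luciferase read-out of ATP.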
Active calls of the source: *; u = inconclusive; x = no result shown; + = active, no number; [ ] = dose if it differs, or a comment. The sample as a whole holds a higher share of hits than the screen did. Unless noted, calls come from the whole dose curve; as a rule, active = well fitted curve in the direction sought with a large enough effect; inconclusive = small, poorly fitted or top-dose-only effect, or another doubt; inactive = no such curve, though single readings can be large; an effect the other way counts as inactive or inconclusive.

SMILES	SARS PLP yeast	CHX counter	NS1 inh	Tb PYK inh	Shiga toxin inh	LmPK inhibitor
CCOc1ccc2nc(NC(=O)CSCC(=O)Nc3cc(C)on3)sc2c1	-2%	x	x	-7%	x	x
COCCCNC(=O)c1ccc(-c2csc(C)n2)cc1	-4%	38*	x	0%	90*	3%
N#Cc1c(/N=C/C2C(=O)NC(=S)NC2=O)sc2c1CCCC2	0%	1	x	u	-6	-2%
CCC(=O)N1c2ccccc2CC1C(=O)NCCc1ccc(SC)cc1 (stereo not drawn)	x	x	x	-1%	x	x
COC(=O)CSc1nnc(-c2c[nH]c3ccccc23)o1	-11%	-2	-12%	-15%	x	-1%
CN(Cc1nc2ccccc2n1C)S(=O)(=O)c1ccc(F)cc1	5%	16*	-5%	-3%	26	-1%
CCOC(=O)CNC(=O)CNC(=O)c1ccc(OCC(C)C)cc1	0%	2	-4%	1%	-13	-6%
O=C(Nc1nc(-c2ccccn2)cs1)C12CC3CC(CC(O)(C3)C1)C2	4%	34*	-3%	-12%	91*	2%
O=C(Nc1cc([N+](=O)[O-])ccc1F)c1ccc2c(c1)OCCO2	0%	28*	x	-7%	56*	1%
COCCNC(=S)N1CCN(c2nc3ccccc3s2)CC1	0%	32*	-4%	-2%	93	0%
C/C(=C\C(=O)c1ccc(C)cc1)Nc1cccc(O)c1	9%	43*	-38%	-2%	93*	-13%
Cn1c(SCC(=O)NCc2ccco2)nc2ccccc2c1=O	-3%	7	-18%	2%	73*	-2%
Nc1c(-c2ccccc2)sc2ccc3ccccc3[n+]12	14%	12*	-4%	-14%	22	-10%
C[C@H](NC(=O)[C@@H]1CSC2c3ccccc3C(=O)N21)C(=O)NCCc1ccccc1 (stereo partly drawn)	19%	43*	-7%	3%	51*	5%
CCC(=O)Nc1ccc(NC(=O)c2ccc3ccccc3c2)cc1	-3%	10	8%	-4%	x	3%
O=C(N/N=C/c1cn(-c2ccccc2)nc1-c1cccs1)c1ccccc1F	-25%	20*	20%	1%	83*	3%
COc1ccccc1C(CNC(=O)C(C)Oc1ccc(Br)cc1)N1CCCC1 (stereo not drawn)	-3%	x	x	-4%	x	x
O=c1[nH]c(CN2CCCCC2)ccc1O	x	x	x	-9%	x	x
COc1ccc(C2CC=C(C(C)=O)CN2S(=O)(=O)c2ccc(C)cc2)cc1 (stereo not drawn)	x	x	x	3%	x	x
CN(C)c1ccc(/C=N/n2c(-c3cccnc3)n[nH]c2=S)cc1	-1%	-3	-3%	2.8µM*	-14	0%
CC1CCCN(C(C(=O)NC2CCCCC2)c2cc3c(cc2[N+](=O)[O-])OCO3)C1 (stereo not drawn)	0%	53*	29%	-1%	108*	3%
O=C(Nc1ccc(Cl)c(C(F)(F)F)c1)C(=O)N1CCCCC1	-29%	27*	-4%	3%	61	-5%
CC(C)(C[C@@]1(C)NC(=O)NC1=O)OCc1ccccc1	x	x	0%	x	x	x
O=C(C1CCC1)N1CCCc2cc(S(=O)(=O)Nc3ccc(F)cc3)ccc21	x	x	x	3%	x	x
CCNC(=S)NNC(=O)c1nn(C)c(C)c1Cl	0%	26	x	3%	82*	1%
SMILES	SARS PLP yeast	CHX counter	NS1 inh	Tb PYK inh	Shiga toxin inh	LmPK inhibitor
COc1ccc(Cn2c(=O)c3oc4ccccc4c3n(Cc3ccc(Cl)cc3)c2=O)cc1	x	x	x	0%	x	x
O=C(Nc1cc(N2CCCCC2)ncn1)c1ccccc1	-2%	29*	-11%	1%	54*	2%
CC(C)(C)c1cc(C(=O)NC2CC2)n(Cc2ccc(F)cc2)n1	1%	-4	3%	3%	23	1%
CC(=O)c1c(C)[nH]c(C(=O)OCc2c(F)cccc2Cl)c1C	-1%	8	x	4%	7	1%
O=C(CSc1ccccc1)N1CCN(S(=O)(=O)c2cccs2)CC1	-4%	5.9*	-14%	0%	18	3%
CCc1c(C(=O)OCc2ccccc2)[nH]c(C)c1C	-1%	43*	2%	2%	67*	2%
CCOC(=O)N1CCN(C(=O)Cc2ccc(C)cc2)CC1	-3%	-1	-16%[9.22 µM]	3%	-1	-4%
COc1ccc(/C=N/NC(=O)c2cc(O)c(O)c(O)c2)cc1Cn1cc([N+](=O)[O-])cn1	10µM*	9	x	-1%	28	1%
CC#CCN1c2ccccc2[C@]23C[C@@H](C(=O)OC)N(S(=O)(=O)c4cccs4)C2=NC(C(=O)OC)=C(C(=O)OC)[C@H]13	x	x	x	x	x	2%[11.5 µM]
CC1(C)CC2(OC2c2ccccc2)C(=O)c2ccccc21 (stereo not drawn)	x	x	x	4%	x	x
Cc1nc(-c2ccc(C(F)(F)F)cc2)sc1C(=O)NN	1%	15*	3%	-2%	37	-6%
c1ccc(-n2cnnn2)cc1	x	x	x	-2%	x	x
O=C(CCc1nc2ccccc2s1)OCC(=O)c1ccccc1	2%	12*	-1%	-3%	31	-1%
COc1cc(/C=N/NC(=O)c2cc(-c3cccc(OC(C)C)c3)nc3ccccc23)ccc1O	x	x	x	-2%	x	x
NNC(=O)c1cccc(O)c1	15%	67*	-4%	-8%	58*	-5%
COc1ccc(-n2c(-c3ccc(C)cc3)n[nH]c2=S)cc1	14%	0	u	u	-1	u
O=C(COc1ccc(Br)cc1)N1CCN(c2ncccn2)CC1	0%	x	x	0%	x	x
CCOCC(=O)Nc1nc2ccc(C)cc2s1	u	43*	-2%	0%	85*	-27%
O=C(O)CCc1ccc(-c2ccccc2)n1-c1ccc(C(=O)O)cc1	1%	0	12%	-9%	39	6%
COc1cc2c(cc1NCc1ccc3c(c1)OCO3)oc1ccccc12	1%	37*	9%	1%	68*	5%
N#CCCN(CCC#N)C(=O)C1c2ccccc2Oc2ccccc21	-7%	0	-16%	-1%	x	0%
